# Reference: PubChem BioAssay
# Activity calls are given as the source filed them. Unless noted, how the calls were made is not given here.
# How the values were obtained:
# [1] = tested on: Wnt5a (protein binding on small-molecule microarray); assay: Wnt5a binders on small-molecule microarray, primary screen, biophysical, 635/667 nm fluorescence (AID 1142); settings: 635 nm fluorescence, higher = more signal;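 further: fluorescence read at 667 nm with signal to noise per printed feature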
# [2] = cell viability in Huh7 cells, primary screen, cytotoxicity control for HCV replication inhibitor project, CellTiter-Glo luminescence, basal, 48 h (AID 1143); settings: Huh7 HCV replicon, higher = more signal, called active from +8 up or from −8 down;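 further: Huh7 hepatoma cells carrying a hepatitis C replication reporter with no stimulus; test concentration not given here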
# [3] = P. aeruginosa biofilm formation inhibitors, primary screen, PAO1 strain, BacTiter-Glo luminescence, LB-PBS (AID 1144); settings: 12 h, higher = more signal
# [4] = CREB reporter modulators without forskolin, primary screen, cell-based, PC12, CRE-LacZ reporter, unstimulated (AID 1145); settings: no forskolin, luminescence, 4.5 h, higher = more signal, called active from +8 up or from −8 down
# [5] = CREB reporter modulators under forskolin, primary screen, cell-based, PC12, CRE-LacZ reporter, forskolin-stimulated (AID 1146); settings: luminescence, 4.5 h, higher = more signal, called active from +8 up or from −8 down;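 further: PC12 cells with 6xCRE LacZ reporter stimulated by forskolin 10 µM; beta-galactosidase reporter signal reflecting CREB driven transcription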
# [6] = target: Streptavidin (Streptomyces avidinii) (UniProt P22629); assay: streptavidin binders on small-molecule microarray, primary screen, artefact control for SMM compound annotation, biophysical, 635/667 nm fluorescence (AID 1147); settings: streptavidin binding, higher = more signal;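 further: signal reflects streptavidin binding to arrayed compounds as a control protein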
# [7] = small-molecule binders of probe aInhba, primary screen, biochemical, small-molecule microarray, 635/667 nm fluorescence (AID 1148); settings: higher = more signal;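 further: score merges 667nm spot fluorescence with signal-to-noise for antibody binding to printed compounds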
# [8] = target: Torsin-1A (Homo sapiens) (UniProt O14656); assay: torsin A binders from cell lysate, primary screen, small-molecule microarray, wild-type, 635/667 nm (AID 1149); settings: COS7 hTOR1A-WT lysate, 635 nm fluorescence, higher = more signal
# [9] = target: Torsin-1A (Homo sapiens) (UniProt O14656); assay: small-molecule binders of mutant TOR1A in lysate, primary screen, cell lysate, small-molecule microarray, COS7 lysate, 635/667 nm fluorescence (AID 1150); settings: COS7 hTOR1A mutant lysate, 635 nm fluorescence, higher = more signal;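 further: score pools 667 nm emission and signal to noise measuring lysate protein binding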
# [10] = tested on: Sonic hedgehog protein (Shh); assay: small-molecule binders of Shh protein, primary screen, biochemical, small-molecule microarray, 635/667 nm fluorescence (AID 1151); settings: small-molecule microarray binding, 635 nm fluorescence; higher = more signal;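 further: Shh protein binding to compounds spotted on small-molecule microarray slides; score combines spot fluorescence intensity with signal-to-noise across triplicate slides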
# [11] = E. coli DRC41 culture turbidity changes, primary screen, E. coli filamentation inducer project, strain DRC41, OD650, 48 h (AID 1152);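 further: E. coli MC1000 strain DRC41 lacking acrAB efflux pump and sulA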; settings: E. coli DRC41 (acrAB sulA), higher = more signal, called active from +8 up or from −8 down
# [12] = small-molecule binders of probe aLefty1, primary screen, biochemical, small-molecule microarray, 635/667 nm fluorescence (AID 1153); settings: higher = more signal;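 further: score merges spot fluorescence with signal-to-noise ratio from the scanned slide images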
# [13] = PSAC antagonists in infected red cells, primary screen, cell-based, P. falciparum Indochina, OD700, 1 h (AID 1154); settings: P. falciparum Indochina infected RBC osmotic lysis, higher = more signal, called active from +8 up or from −8 down
# [14] = PSAC antagonists in infected red cells, primary screen, cell-based, P. falciparum Indochina, OD700, 2 h (AID 1155);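 further: lysis reports solute entry through the parasite surface anion channel PSAC; channel blockers reduce lysis of infected cells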; settings: P. falciparum Indochina infected erythrocytes, osmotic lysis OD700; higher = more signal, called active from +8 up or from −8 down
# [15] = osmotic lysis modulators in infected erythrocytes, primary screen, PSAC antagonist project, cell-based, P. falciparum Indochina, OD700, 3 h (AID 1156); settings: higher = more signal, called active from +8 up or from −8 down
# [16] = PSAC antagonists in infected red cells, primary screen, cell-based, P. falciparum Indochina, OD700, 18 h (AID 1157); settings: P. falciparum Indochina infected erythrocytes, osmotic lysis OD700, 18 h; higher = more signal, called active from +8 up or from −8 down
# [17] = modulators of S6 phosphorylation in cells, primary screen, cell-based, A549, cytoblot, luminescence, serum-stimulated (AID 1158); settings: A549 phospho-S6 cytoblot, 5 h, higher = more signal;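 further: serum-stimulated A549 lung adenocarcinoma cells; signal is phosphorylated S6 detected by cytoblot immunostaining with HRP secondary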
# [18] = target: NADPH oxidase 2 (Homo sapiens) (UniProt P04839); assay: NOX2-dependent H2O2 signal modulators, primary screen, NOX inhibitor project, cell-based, HEK293-NOX2, PMA-stimulated, Amplex Red fluorescence (AID 1159); settings: 45 min, higher = more signal, called active from +8 up or from −8 down; further: test concentration not given here
# [19] = target: NADPH oxidase 4 (Homo sapiens) (UniProt Q9NPH5); assay: NOX4-dependent H2O2 signal modulators, primary screen, NOX inhibitor project, cell-based, HEK293-NOX4, tetracycline-induced, Amplex Red fluorescence (AID 1160); settings: 45 min, higher = more signal, called active from +8 up or from −8 down
# [20] = target: NADPH oxidase 5 (Homo sapiens) (UniProt Q96PH1); assay: NOX5-dependent H2O2 signal modulators, primary screen, NOX inhibitor project, cell-based, HEK293-NOX5, Amplex Red fluorescence (AID 1161); settings: HEK293-NOX5, ionomycin, 45 min, higher = more signal
# Chain of NADPH oxidase 5 (Homo sapiens) (Q96PH1 whole entry, looked up): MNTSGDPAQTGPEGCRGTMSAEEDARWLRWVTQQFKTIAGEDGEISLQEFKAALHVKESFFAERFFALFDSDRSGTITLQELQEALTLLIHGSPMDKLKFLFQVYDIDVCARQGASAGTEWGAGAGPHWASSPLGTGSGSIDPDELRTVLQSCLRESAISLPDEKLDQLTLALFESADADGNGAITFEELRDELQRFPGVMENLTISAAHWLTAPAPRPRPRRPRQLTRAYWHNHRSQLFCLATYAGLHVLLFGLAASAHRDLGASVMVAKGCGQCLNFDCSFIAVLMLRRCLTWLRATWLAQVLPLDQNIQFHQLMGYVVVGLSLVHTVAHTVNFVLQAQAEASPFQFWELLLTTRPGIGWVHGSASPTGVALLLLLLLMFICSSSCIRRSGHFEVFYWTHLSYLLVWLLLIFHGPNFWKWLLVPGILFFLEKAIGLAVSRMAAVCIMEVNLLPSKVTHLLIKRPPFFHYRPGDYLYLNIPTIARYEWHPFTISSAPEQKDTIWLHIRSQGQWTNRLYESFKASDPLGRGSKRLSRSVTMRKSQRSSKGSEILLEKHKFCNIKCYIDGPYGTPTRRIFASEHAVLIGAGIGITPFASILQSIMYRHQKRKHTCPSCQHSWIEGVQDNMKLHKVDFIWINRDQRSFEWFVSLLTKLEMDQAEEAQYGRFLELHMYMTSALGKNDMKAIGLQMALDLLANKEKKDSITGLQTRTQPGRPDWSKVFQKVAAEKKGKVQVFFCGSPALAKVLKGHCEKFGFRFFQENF
# Chain of NADPH oxidase 4 (Homo sapiens) (Q9NPH5 whole entry, looked up): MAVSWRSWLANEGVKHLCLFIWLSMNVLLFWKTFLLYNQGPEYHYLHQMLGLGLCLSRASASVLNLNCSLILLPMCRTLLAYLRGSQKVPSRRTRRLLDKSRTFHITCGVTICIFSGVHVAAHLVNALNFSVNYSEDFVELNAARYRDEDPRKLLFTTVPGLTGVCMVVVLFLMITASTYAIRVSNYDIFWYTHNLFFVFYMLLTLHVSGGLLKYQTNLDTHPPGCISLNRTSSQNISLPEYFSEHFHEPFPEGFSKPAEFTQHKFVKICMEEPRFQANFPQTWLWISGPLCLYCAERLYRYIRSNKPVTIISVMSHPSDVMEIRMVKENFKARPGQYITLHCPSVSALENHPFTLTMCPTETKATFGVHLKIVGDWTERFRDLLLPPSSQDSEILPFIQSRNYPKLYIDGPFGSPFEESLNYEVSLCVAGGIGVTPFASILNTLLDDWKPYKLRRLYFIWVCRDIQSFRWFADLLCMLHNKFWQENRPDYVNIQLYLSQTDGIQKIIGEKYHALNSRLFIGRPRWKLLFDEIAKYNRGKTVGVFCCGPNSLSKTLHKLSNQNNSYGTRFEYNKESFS
# Chain of Streptavidin (Streptomyces avidinii) (P22629 whole entry, looked up): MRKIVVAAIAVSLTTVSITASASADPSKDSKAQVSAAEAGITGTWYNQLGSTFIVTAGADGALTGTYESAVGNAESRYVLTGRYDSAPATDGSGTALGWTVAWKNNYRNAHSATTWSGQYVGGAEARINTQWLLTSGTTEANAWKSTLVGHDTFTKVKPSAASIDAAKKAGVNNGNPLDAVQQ
# Chain of Torsin-1A (Homo sapiens) (O14656 whole entry, looked up): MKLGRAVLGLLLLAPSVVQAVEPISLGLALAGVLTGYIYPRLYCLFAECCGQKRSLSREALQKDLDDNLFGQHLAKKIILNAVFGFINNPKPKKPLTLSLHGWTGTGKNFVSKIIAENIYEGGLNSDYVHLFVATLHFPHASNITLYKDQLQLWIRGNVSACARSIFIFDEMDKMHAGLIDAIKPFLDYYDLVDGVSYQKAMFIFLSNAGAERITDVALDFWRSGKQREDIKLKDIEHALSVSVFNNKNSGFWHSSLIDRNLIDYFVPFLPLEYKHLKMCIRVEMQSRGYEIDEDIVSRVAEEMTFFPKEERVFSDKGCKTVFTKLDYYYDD
# Chain of NADPH oxidase 2 (Homo sapiens) (P04839 whole entry, looked up): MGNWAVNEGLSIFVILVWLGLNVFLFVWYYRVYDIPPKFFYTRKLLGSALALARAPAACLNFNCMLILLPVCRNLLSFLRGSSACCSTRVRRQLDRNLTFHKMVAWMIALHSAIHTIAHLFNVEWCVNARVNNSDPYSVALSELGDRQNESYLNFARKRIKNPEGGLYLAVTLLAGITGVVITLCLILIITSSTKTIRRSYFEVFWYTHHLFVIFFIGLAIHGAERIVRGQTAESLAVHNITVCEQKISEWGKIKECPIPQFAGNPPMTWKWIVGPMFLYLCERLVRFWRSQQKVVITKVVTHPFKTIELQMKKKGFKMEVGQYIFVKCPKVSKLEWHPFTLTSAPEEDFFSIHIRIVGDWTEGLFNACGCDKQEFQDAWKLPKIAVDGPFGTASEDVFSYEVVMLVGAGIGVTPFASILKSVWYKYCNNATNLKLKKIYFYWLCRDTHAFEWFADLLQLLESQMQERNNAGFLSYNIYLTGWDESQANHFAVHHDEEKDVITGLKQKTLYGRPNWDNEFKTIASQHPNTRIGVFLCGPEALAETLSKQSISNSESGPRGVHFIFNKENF
Structure (SMILES),composite z-score [1],z-score [2],z-score [3],z-score [4],z-score [5],composite z-score [6],composite z-score [7],composite z-score [8],composite z-score [9],composite z-score [10],z-score [11],composite z-score [12],z-score [13],z-score [14],z-score [15],z-score [16],z-score [17],z-score [18],z-score [19],z-score [20]
COc1ccc([C@H]2OC[C@@H]3C[C@H](Cc4ccccc4)C(=O)N32)cc1,0.204,-3.52 (inactive),0.305 (inactive),1.99 (inactive),0.213 (inactive),-0.371,-0.0962,0.48,0.0464,0.532,-0.446 (inactive),0.015,1.96 (inactive),0.92 (inactive),-0.356 (inactive),0.284 (inactive),-0.133,0.829 (inactive),0.284 (inactive),0.695
C=C(/C(=C/C[C@H](OC(C)=O)c1ccc(CO)o1)c1cnc2ccccc2c1)C(C)C,0.473,0.27 (inactive),-1.31 (inactive),-0.671 (inactive),0.647 (inactive),1.44,0.0528,1.27,0.269,1.65,-0.0554 (inactive),0.215,3.56 (inactive),0.625 (inactive),0.589 (inactive),0.0124 (inactive),0.38,-0.306 (inactive),-0.246 (inactive),-0.219
CCOc1cc(C(O)C2C=CC3C(=O)NC(=O)C3N2Nc2ccc(Cl)cc2Cl)ccc1O (stereo not given),-0.0753,0.625 (inactive),-0.542 (inactive),1 (inactive),-0.323 (inactive),-0.431,0.0427,-0.662,-0.141,-0.479,-1.36 (inactive),-0.101,0.588 (inactive),0.0352 (inactive),0.0675 (inactive),1.1 (inactive),-1.04,-1.26 (inactive),-1.88 (inactive),-2.05
C[N+](C)(C)CCCC[C@@H]1NC(=O)[C@@H]2C[C@H](C(=O)NCCCCCCN)[C@H](c3cccc(OCCO)c3)N2C1=O,0.397,0.279 (inactive),0.32 (inactive),2.84 (inactive),-0.618 (inactive),1.67,1.22,0.85,1.65,0.691,0.0598 (inactive),2.07,2.07 (inactive),0.679 (inactive),0.837 (inactive),0.229 (inactive),0.38,0.827 (inactive),0.0305 (inactive),0.559
O=C1N(CCS(=O)(=O)c2ccccc2)c2ccccc2[C@H]2OC(c3ccc(OCCCO)cc3)=N[C@@]12Cc1ccccc1,0.636,-3.51 (inactive),0.582 (inactive),5.87 (inactive),-1.86 (inactive),0.274,0.397,1.08,1.07,1.74,-1.05 (inactive),0.253,31.2 (active),27.5 (active),3.08 (inactive),6.96 (inactive),0.468,-1.85 (inactive),1.07 (inactive),-0.191
CN1C2C=C(CCCO)C(C3C(=O)N(C(N)=O)C(=O)C32)C1C1CC1 (stereo not given),-0.173,-0.122 (inactive),0.57 (inactive),0.522 (inactive),0.373 (inactive),-0.0742,-0.0963,0.0337,0.143,0.316,-0.625 (inactive),-0.188,-0.234 (inactive),-0.0718 (inactive),-0.624 (inactive),-0.0366 (inactive),-0.896,0.191 (inactive),-0.07 (inactive),0.257
CCCN1C(=O)[C@]2(Cc3ccccc31)N=C(c1ccc(OCCCO)cc1)O[C@@H]2c1ccccc1,0.489,-5.07 (inactive),-2.3 (inactive),0.344 (inactive),-0.647 (inactive),0.899,-0.0087,0.738,0.423,1.12,-0.753 (inactive),0.643,30.9 (active),25.5 (active),3.13 (inactive),2.19 (inactive),0.117,-3 (inactive),-0.843 (inactive),-1.8
[N-]=[N+]=NCc1ccccc1C[C@@]1(C(N)=O)N=C(c2ccc(OCCCO)cc2)O[C@@H]1c1ccccc1,-0.182,-3.28 (inactive),0.103 (inactive),0.498 (inactive),-0.0576 (inactive),0.559,0.144,0.754,1.22,-0.671,-1.25 (inactive),0.408,27.2 (active),19.2 (active),0.354 (inactive),2.58 (inactive),-0.494,-2.31 (inactive),0.64 (inactive),-0.235
CC(C)[Si]1(C(C)C)OCc2cc(-c3ccc(-c4ccc(Cl)c(Cl)c4)o3)nc(-c3ccccc3)c21,-0.345,-0.243 (inactive),-0.543 (inactive),0.484 (inactive),-0.272 (inactive),-0.832,-0.295,-0.193,-1.15,-0.128,-0.618 (inactive),-0.0501,1.01 (inactive),0.394 (inactive),0.6 (inactive),0.138 (inactive),-0.106,0.237 (inactive),-1.35 (inactive),0.701
